COUP-TFII inh: NR2F2 (human) inhibition, primary screen. P24468. HEK293T NGFI-A luciferase reporter, luminescence. inhibition, % at 8.6 µM. hit rate 0.7% among 370,000;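 active means inhibition above a per-plate cutoff, mean inhibition of test wells between control levels plus 3 SD, cut at about 38% in these data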;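 further: cells cotransfected with COUP-TFII expression vector driving the NGFI-A reporter; 0% = median of COUP-TF2 test wells and 100% = reporter-only cells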
Target sequence (P24468 whole entry, looked up): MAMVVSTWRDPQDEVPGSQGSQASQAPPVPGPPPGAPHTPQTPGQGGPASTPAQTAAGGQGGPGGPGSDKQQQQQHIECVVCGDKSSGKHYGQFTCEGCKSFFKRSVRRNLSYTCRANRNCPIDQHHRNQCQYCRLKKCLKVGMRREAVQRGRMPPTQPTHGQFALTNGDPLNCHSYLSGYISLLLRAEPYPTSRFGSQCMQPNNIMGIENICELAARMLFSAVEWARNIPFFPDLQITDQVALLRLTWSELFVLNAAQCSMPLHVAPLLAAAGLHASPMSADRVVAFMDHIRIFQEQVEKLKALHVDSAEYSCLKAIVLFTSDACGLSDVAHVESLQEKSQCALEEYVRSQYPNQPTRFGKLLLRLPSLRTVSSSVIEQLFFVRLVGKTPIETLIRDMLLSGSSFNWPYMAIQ
H9c2 TAG inh: reduces triacylglycerol accumulation in H9c2 cells; Nile Red lipid (TAG) fluorescence; cells loaded with 200 µM oleic acid; inhibition, % at 12.5 µM; hit rate 0.66% among 230,000;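 active means pattern-corrected inhibition of lipid staining of at least 50% with the nuclear-stain viability signal not falling by more than 50%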;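 further: 0% = DMSO wells and 100% = triacsin C control wells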
H9c2 protect: myocardial damage modulation in H9c2 cells; protection from H2O2 cell death, % at 20 µM; H9c2 cardiomyocytes, H2O2 injury protection, ATPLite, 2 h; hit rate 0.63% among 360,000;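 active means compounds giving at least 50% protection of heart cells from peroxide-induced death in the single-dose screen, raw or plate-pattern-corrected value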;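 further: 0% = DMSO wells with peroxide and 100% = DMSO wells without peroxide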
Gli-Sufu antag: Gli-Sufu pathway antagonism | Sufu-KO-LIGHT fibroblasts, Gli luciferase reporter luminescence | inhibition, % at 5 µM | hit rate 0.74% among 340,000 | AID 588413;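 active means inhibition above about 55%, limit read from the data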;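 further: 0% = DMSO-treated cells and 100% = wells with medium but no cells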
Jurkat NFkB inh: lowers PMA/ionomycin-induced NF-kB signal in Jurkat cells. PMA/ionomycin-induced NF-kB luciferase reporter, luminescence. inhibition, % at 4 µM. hit rate 0.53% among 330,000. AID 435003; in the data active means inhibition above about 50%
697 NFkB inh: lowers PMA/ionomycin-induced NF-kB signal in 697 B cells; 697 B-cell NF-kB luciferase reporter, 16 h; inhibition, % at 4 µM; hit rate 0.33% among 330,000; in the data active means inhibition above about 35%
Jurkat NFkB conf: lowers PMA/ionomycin-induced NF-kB signal in Jurkat cells. inhibition, % at 4 µM. AID 435020. Jurkat NF-kB luciferase, 16 h. hit rate 27% among 2,700. shares compounds with Jurkat NFkB inh;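 active means inhibition reaching about 45% at 4 µM in either replicate, limit read from the data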;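 further: plate controls were PMA/ionomycin stimulated DMSO wells for no effect and unstimulated DMSO wells for full effect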
697 NFkB conf: inhibitors of the PMA/ionomycin-induced NF-kB reporter in 697 B cells, retest | shares compounds with 697 NFkB inh | 697 B-cell NF-kB luciferase, 16 h | inhibition, % at 4 µM | hit rate 35% among 2,000 | AID 449746; in the data active means inhibition mostly above about 28%, no sharp cut-off; inactive means mostly below about 22%
Gli-Sufu confirm: confirmation of Gli-SUFU pathway antagonists; inhibition, % at 5 µM; shares compounds with Gli-Sufu antag; hit rate 40% among 2,500; AID 602428; Sufu-KO-LIGHT cells, Gli luciferase reporter, luminescence;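 active means mean inhibition at 5 µM reaching about 45%, limit read from the data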;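 further: plate controls were DMSO-treated cells for no effect and wells lacking cells for full effect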
Gli cytotox: counter-screen for Gli-SUFU antagonists: cytotoxicity; Sufu-KO-LIGHT cells cytotoxicity, ATP luminescence; cytotoxicity, % at 5 µM; hit rate 32% among 2,500; shares compounds with Gli-Sufu antag; AID 651994;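 active means mean cytotoxicity at 5 µM above about 25%, limit read from the data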;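 further: cells exposed to compound overnight for roughly 16 to 18 hours; plate controls were DMSO wells with cells for no effect and medium without cells for full effect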
Wnt3a cs: counter-screen for Gli-SUFU antagonists: Wnt3a reporter inhibition. shares compounds with Gli-Sufu antag. AID 651995. inhibition, % at 6.25 µM. Wnt-LIGHT cells, Wnt3a-driven luciferase reporter, luminescence. hit rate 20% among 2,500;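 active means mean inhibition above about 25%, limit read from the data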
Gal4-VP16 ctr: inhibits VP16 reporter, flagging COUP-TFII antagonist hits; hit rate 25% among 2,500; AID 687007; inhibition, % at 8.5 µM; HEK293 Gal4-VP16 luciferase reporter, luminescence; shares compounds with COUP-TFII inh; in the data active means inhibition above about 13%
NR2F2 inh conf: confirmation of human COUP-TFII (NR2F2) inhibitors | shares compounds with COUP-TFII inh | HEK293 NGFI-A luciferase reporter, luminescence | inhibition, % at 8.5 µM | hit rate 45% among 2,500;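 active means mean inhibition over three repeats above a set limit taken from the earlier primary screen, cut at about 38% in these data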;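 further: 100% = cells given the luciferase reporter alone without the COUP-TF2 vector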
Numbers without * were called inactive; . = no result shown. Hits are enriched below; roughly 2.6% of the tested compounds scored in any of these assays.

SMILES | COUP-TFII inh | H9c2 TAG inh | H9c2 protect | Gli-Sufu antag | Jurkat NFkB inh | 697 NFkB inh | Jurkat NFkB conf | Gal4-VP16 ctr | NR2F2 inh conf | others
CC(C)CC[n+]1ccccc1/C=C/c1ccc(N(C)C)cc1 | 85.8* | . | -17.5 | 88.1* | 89.6* | 29.3 | 49.0* | 25.9* | 85.5*
Nc1ccccc1-c1nnc(-c2ccc(-c3ccccc3)cc2)o1 | -20.0 | . | -12.1 | -68.5 | -154.2 | -175.0 | -73.7 | . | .
C[C@H]1O[C@@H](O[C@H]2[C@@H](O)C[C@H](O[C@H]3[C@@H](O)C[C@H](O[C@H]4CC[C@@]5(C)[C@H](CC[C@@H]6[C@@H]5C[C@@H](O)[C@]5(C)[C@@H](C7=CC(=O)OC7)CC[C@]65O)C4)O[C@@H]3C)O[C@@H]2C)C[C@H](O)[C@@H]1O | 80.4* | 12.2 | -4.3 | -29.3 | 96.1* | 92.4* | 96.8* | 48.3* | 76.8* | 697 NFkB conf=92.7*
c1ccc(-c2csc(Nc3ncccn3)n2)cc1 | -49.5 | . | -9.9 | -95.1 | -211.8 | -245.3 | -105.1 | . | .
CC(C)(C)c1ccc(-c2nnc(SCc3ccccc3)n2Cc2ccco2)cc1 | -15.6 | . | . | . | . | . | . | . | .
CC1=C(C(=O)OCc2ccc3c(c2)OCO3)C(c2ccc(Cl)cc2)NC(=O)N1 (stereo not drawn) | 47.8* | . | 6.3 | -6.5 | 71.0* | -17.7 | 63.7* | 28.8* | 37.0
c1ccc(CC(Nc2cccnc2)c2ccccc2)cc1 (stereo not drawn) | 7.2 | . | . | . | . | . | . | . | .
CC(=O)Nc1ccc(OCC(C)CN2CCC(C(O)(c3ccccc3)c3ccccc3)CC2)cc1 (stereo not drawn) | -27.8 | . | . | . | . | . | . | . | .
COc1ccc(-c2cc3cc(F)ccc3cn2)cc1 | -42.2 | -9.8 | -23.4 | -117.6 | -5.6 | -254.7 | . | . | . | 697 NFkB conf=-263.4
O=S(=O)(c1cc(F)ccc1F)N1CCN(c2ncnc3ccccc23)CC1 | 51.2* | -35.8 | -17.8 | 59.0* | 60.2* | -39.6 | 58.1* | 19.2* | 52.6* | Gli-Sufu confirm=62.5*;Gli cytotox=58.2*;Wnt3a cs=10.1
CCN(CC)C(=O)CN(c1cc(Cl)ccc1OC)S(C)(=O)=O | -0.9 | . | 2.0 | 50.8 | 6.8 | 12.0 | . | . | . | Gli-Sufu confirm=21.9;Gli cytotox=12.9;Wnt3a cs=-5.5
CC1=C(C(=O)OCc2ccc3c(c2)OCO3)C(c2ccc(F)cc2)NC(=O)N1 (stereo not drawn) | 38.2* | . | 7.2 | -12.3 | 59.3* | -36.6 | 33.6 | 23.4* | 27.7
COc1ccc(-c2cc3nc(C)n(N)c(=O)c3s2)cc1 | 66.1* | 1.0 | -15.9 | 76.0* | 79.7* | 53.4* | 82.7* | 59.7* | 77.0* | 697 NFkB conf=49.2*
Cc1ccc(S(=O)(=O)NCc2ccc(C(=O)N3CCN(c4ccc([N+](=O)[O-])cc4)CC3)cc2)cc1 | 54.7* | . | -7.0 | 26.3 | 58.7* | 0.5 | 53.3* | 6.8 | 66.1*
C(=N\Nc1nc2ccccc2s1)/c1ccccn1 | 62.5* | . | . | 74.8* | 84.3* | 21.5 | 73.4* | 69.7* | 79.6*
Cc1cc(C)c(CN2CCN(C(=O)Cn3cnc4c(OCc5ccccc5)ncnc43)CC2)c(C)c1 | 62.9* | -3.5 | -26.5 | 45.6 | 59.0* | 33.2 | 59.4* | -5.2 | 63.5*

Screens as filed in PubChem.
